Measurements from PubChem BioAssay (NCATS).
Values joined by “and” are separate entries in the source; they are usually repeats but may differ in a detail not shown here. Identical values can stand only once. Inconclusive results are not listed. Active and inactive are the calls of the source. Unless noted, calls follow the shape of the dose curve; as a rule, active = well fitted curve in the direction sought with a large enough effect; inconclusive = small, poorly fitted or top-dose-only effect, or another doubt; inactive = no such curve, though single readings can be large; an effect the other way counts as inactive or inconclusive.

Legend:
[1] = biological target: Arylsulfatase A (Homo sapiens) (UniProt P15289); experiment: qHTS screen for enhancers of Arylsulfatase A (ASA1): LOPAC Validation Assay (AID 720538)
Arylsulfatase A (Homo sapiens), sequence (P15289 whole entry, looked up): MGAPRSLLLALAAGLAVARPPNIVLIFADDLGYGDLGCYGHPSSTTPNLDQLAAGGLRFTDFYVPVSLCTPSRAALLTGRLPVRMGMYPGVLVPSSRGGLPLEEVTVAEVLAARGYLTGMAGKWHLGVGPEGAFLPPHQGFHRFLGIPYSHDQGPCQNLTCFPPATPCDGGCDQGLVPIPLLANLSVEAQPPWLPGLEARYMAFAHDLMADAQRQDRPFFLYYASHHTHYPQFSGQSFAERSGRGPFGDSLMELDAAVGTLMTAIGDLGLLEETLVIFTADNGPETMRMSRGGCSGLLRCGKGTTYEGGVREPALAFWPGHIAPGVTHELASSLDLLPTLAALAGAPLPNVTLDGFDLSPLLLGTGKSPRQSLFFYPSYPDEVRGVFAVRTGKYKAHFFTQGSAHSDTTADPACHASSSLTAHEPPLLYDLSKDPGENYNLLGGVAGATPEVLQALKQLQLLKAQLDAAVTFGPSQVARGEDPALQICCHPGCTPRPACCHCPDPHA
Procedure, shortened: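 MLD patient fibroblasts (SV40, ASA-I179S), 1536-well; adhere 6 hrs; cpd 48h, 37 degree C, 5% CO2; pNCS 0.5mM final in lysis buffer, 14h RT; stop 1N NaOH final; fluor. Ex525/Em598.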

[2] = qHTS for compounds that reverse cellular toxicity of Amyloid beta (A-beta) peptide in yeast: LOPAC Validation Assay (AID 720559);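 also: plate controls were DMSO for no effect and equimolar ferric chloride plus clioquinol rescue for full effect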
Procedure, shortened: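 Medium dispensed, compounds pinned, A-beta yeast suspension added; plates held at 30 C for 48 hr; absorbance measured at 600 nm to gauge growth; values scaled between DMSO and FeCl3/clioquinol (equimolar) controls.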

[3] = qHTS for Activators of Parkin Expression: LOPAC Validation Assay (NLuc Reporter) (AID 720572)
Procedure, shortened: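 Neuronal line stably carrying a FLuc/NLuc coincidence reporter under the Parkin promoter, seeded 24 h, then dosed in 7-point series for 24 h at 37 C. NLuc luminescence read after FLuc; normalized to DMSO and positive control (100%).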

[4] = qHTS for Activators of Parkin Expression: LOPAC Validation Assay (FLuc Reporter) (AID 720573)
Procedure, shortened: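 Cells seeded, 24 h; compounds pinned, 7-pt dose response; 24 h at 37 C/5% CO2; volume reduced; FLuc reagent 10 min RT; luminescence read. Normalization: DMSO = 0, positive control = 100%.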

[5] = qHTS assay for small molecule agonists of the antioxidant response element (ARE) signaling pathway measured by Nrf2-dependant transcriptional activity (AID 720636; active = well fitted curve in the direction sought with a large enough effect in the repeat runs; an effect the other way counts as inactive or inconclusive; also: % of control where 0% means no effect)
Procedure, shortened: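 Nrf2-dependent transcription read as ONE-Glo luciferase signal from ARE-luc HepG2 reporter cells after 16 hr compound treatment at 37 C, 5% CO2, in assay medium with 1% dialyzed FBS.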

[6] = qHTS assay for small molecule antagonists of the retinoid-related orphan receptor gamma (ROR-gamma) signaling pathway - cell viability counter screen (AID 720652; active = well fitted curve in the direction sought with a large enough effect in the repeat runs; an effect the other way counts as inactive or inconclusive;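 also: CHO reporter cells with doxycycline-induced ROR-gamma expression; series mostly up to about 92 µM; compound exposure lasted 16 hr before ATP read; % is scaled to controls: 0 for no effect and ±100 for the full control effect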)
Procedure, shortened: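 Cytotoxicity is quantified via intracellular ATP (CellTiter-Glo luminescence) in doxycycline-induced CHO ROR response element-luciferase reporter cells treated with compound for 16 hr at 37 C, 5% CO2.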

[7] = qHTS assay for small molecule agonists of the antioxidant response element (ARE) signaling pathway measured by Nrf2-dependant transcriptional activity - cell viability counter screen (AID 720653; active = well fitted curve in the direction sought with a large enough effect in the repeat runs; an effect the other way counts as inactive or inconclusive; also: % is scaled to controls: 0 for no effect and ±100 for the full control effect); details: ARE-bla HepG2 viability, CellTiter-Glo ATP luminescence, 16 h; max response: active compounds read low
Procedure, shortened: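 ARE-bla HepG2 cells (2,000/well) rested 5 hrs at 37C/5% CO2, then exposed to compounds in DMSO for 16 hrs. Viability was read in the same wells as intracellular ATP by luminescence, 30 min at room temperature after reagent addition.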

[8] = qHTS Assay for Identifying Gametocytocidal Compounds (AID 743244); also: potency is read from the fitted curve at half-maximal effect;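 as to max response: % is scaled to controls: 0 for no effect and ±100 for the full control effect; actives lower the fluorescent signal which means gametocytes are killed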; details: P. falciparum 3D7 stage III-V gametocytes, alamarBlue, 72 h; max response: active compounds read low
Procedure, shortened: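 Fluorescence at Ex 525/Em 598 nm, recorded 24 h after alamarBlue addition, reports residual metabolic activity of 3D7 gametocytes (stages III–V) following 72 h compound exposure at 37 °C, 5% CO2.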

[9] = qHTS assay for cell viability of HEK293 cells (AID 743288); details: ATP luminescence (CellTiter-Glo), 18 h; max response: active compounds read low; also: % is scaled to controls: 0 for no effect and ±100 for the full control effect; nearly all actives have a fitted effect of over 50% in size
Procedure, shortened: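 HEK293 parental, 2,000 cells/well; ≥5 h pre-incubation 37 C; pintool compound addition; 18 h, 37 C; CellTiter-Glo 30 min RT; luminescence read.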

[10] = qHTS assay for cell viability of the p53RE-bla HCT-116 cell line (AID 743292); also: % is scaled to controls: 0 for no effect and ±100 for the full control effect; nearly all actives have a fitted effect of over 55% in size
Procedure, shortened: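 ATP-based luminescent viability (CellTiter-Glo, 30 min RT) after 16 h compound treatment at 37 C of p53RE-bla HCT-116 cells, seeded at 4,000 cells/well and rested 5 h before dosing.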

[11] = biological target: T1, Hexokinase-4 (Homo sapiens) + Glucokinase regulatory protein (Homo sapiens) (UniProt P35557+Q14397); experiment: qHTS assay for inhibitors of recombinant human GCK-GKRP interaction: Diaphorase-coupled assay (AID 743205)
T1 sequence (P35557 whole entry, looked up): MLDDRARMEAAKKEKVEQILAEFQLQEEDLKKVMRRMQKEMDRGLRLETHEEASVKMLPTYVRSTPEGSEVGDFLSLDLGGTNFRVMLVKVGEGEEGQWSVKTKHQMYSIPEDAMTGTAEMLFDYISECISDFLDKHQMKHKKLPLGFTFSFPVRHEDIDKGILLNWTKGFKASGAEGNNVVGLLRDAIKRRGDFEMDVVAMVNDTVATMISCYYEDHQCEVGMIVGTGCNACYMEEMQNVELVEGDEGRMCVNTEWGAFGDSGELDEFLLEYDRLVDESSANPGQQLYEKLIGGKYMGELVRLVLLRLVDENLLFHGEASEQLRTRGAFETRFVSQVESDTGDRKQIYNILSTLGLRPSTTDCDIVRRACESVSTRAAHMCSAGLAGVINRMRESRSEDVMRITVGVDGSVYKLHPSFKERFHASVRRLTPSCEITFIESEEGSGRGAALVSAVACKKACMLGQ
T1 sequence (Q14397 whole entry, looked up): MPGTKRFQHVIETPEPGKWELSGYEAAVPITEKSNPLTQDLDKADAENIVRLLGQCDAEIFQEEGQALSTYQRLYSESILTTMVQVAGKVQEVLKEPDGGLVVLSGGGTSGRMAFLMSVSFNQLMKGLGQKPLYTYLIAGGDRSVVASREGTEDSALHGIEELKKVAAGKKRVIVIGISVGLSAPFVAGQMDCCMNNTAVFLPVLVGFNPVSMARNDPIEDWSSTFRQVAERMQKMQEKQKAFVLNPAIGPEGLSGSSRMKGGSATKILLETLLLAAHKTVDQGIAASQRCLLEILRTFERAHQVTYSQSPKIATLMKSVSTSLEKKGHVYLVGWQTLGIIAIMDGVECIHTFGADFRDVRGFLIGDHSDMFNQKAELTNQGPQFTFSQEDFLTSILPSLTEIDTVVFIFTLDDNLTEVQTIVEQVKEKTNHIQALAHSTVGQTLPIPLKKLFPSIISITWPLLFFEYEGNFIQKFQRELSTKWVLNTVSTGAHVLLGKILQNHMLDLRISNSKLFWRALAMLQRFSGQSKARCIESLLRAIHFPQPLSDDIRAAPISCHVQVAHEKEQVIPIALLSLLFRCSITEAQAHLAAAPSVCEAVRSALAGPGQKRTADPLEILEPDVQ
Procedure, shortened: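 25 mM Hepes pH 7.6, 5 mM glucose, 0.4 mM ATP, 4 U/ml G6PDH; 10 nM each GST-GCK/FLAG-GKRP. Kinetic fluorescence read, 1/min × 30 min. Normalized: DMSO ± enzyme = max/min.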

[12] = biological target: T1, Hexokinase-4 (Homo sapiens) + Glucokinase regulatory protein (Homo sapiens); experiment: qHTS assay for inhibitors of recombinant human GCK-GKRP interaction: ADP-Glo assay (AID 743206);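 also: plate controls were DMSO plus enzyme for no effect and no enzyme for full effect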
Procedure, shortened: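 GST-GCK and FLAG-GKRP (15 nM each in the dispensed mix, with 2 uM S6P) react with 0.4 mM ATP and 5 mM glucose (final) in Hepes pH 7.6 for 60 min at room temperature. ADP is measured by ADP-Glo luminescence.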

[13] = biological target: T1, Hexokinase-4 (Homo sapiens) + Glucokinase regulatory protein (Homo sapiens); experiment: qHTS assay for inhibitors of recombinant human GCK-GKRP interaction: HTRF assay (AID 743207);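 also: 0% = DMSO with GCK present and -100% = DMSO wells lacking GCK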
Procedure, shortened: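 5 nM GST-GCK + 5 nM FLAG-GKRP + 2 uM S6P, pH 7.1 buffer (25 mM Hepes, 2 mM MgCl2, 25 mM KCl, 1 mM DTT, Tween/BSA); pin-transferred cpd; anti-FLAG XL665/anti-GST K; 60 min RT; HTRF.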

COc1cc(Cc2cnc(N)nc2N)cc(OC)c1OC
inactive: Potency [1] | outcome [2] | Potency [3] | outcome [4] | outcome [5] | outcome [6] | max response [7] 0.934% | max response [8] 1.83% and 3.42% | max response [9] -2.08% | outcome [10]

COc1ccc(CN(CCN(C)C)c2ccccn2)cc1
inactive: Potency [1] | outcome [2] | Potency [3] | outcome [4] | outcome [5] | outcome [6] | max response [7] -3.41% | outcome [11] | outcome [12] | Potency [13] | max response [8] -1.15% and 9.8% | max response [9] -9.66% | outcome [10]

CCc1cccc(N(C)C(N)=Nc2cccc3ccccc23)c1
inactive: Potency [1] | outcome [2] | Potency [3] | outcome [4] | outcome [11] | outcome [12] | Potency [13] | max response [8] -2.27% and 4.9%

CCn1ccnc1CC1COc2ccccc2O1 (stereo unspecified)
inactive: Potency [1] | outcome [2] | Potency [3] | outcome [4] | outcome [11] | outcome [12] | Potency [13] | max response [8] 13.9% and 11.7%

CN(C)CCCN1c2ccccc2Sc2ccccc21
inactive: Potency [1] | outcome [2] | Potency [3] | outcome [4] | outcome [11] | outcome [12] | Potency [13]

CCC(=O)c1ccc2c(c1)N(CCCN(C)C)c1ccccc1S2
inactive: Potency [1] | outcome [2] | Potency [3] | outcome [4] | outcome [11] | outcome [12] | Potency [13]

NC(=O)N1c2ccccc2C=Cc2ccccc21
inactive: Potency [1] | outcome [2] | Potency [3] | outcome [4] | outcome [5] | outcome [6] | max response [7] -1.67% and -8.32% | outcome [11] | outcome [12] | Potency [13] | max response [8] -9.6% and 15.5% | max response [9] -11.6% and -13.8% | outcome [10]

c1cnc(N2CCN(Cc3ccc4c(c3)OCO4)CC2)nc1
inactive: Potency [1] | outcome [2] | Potency [3] | outcome [4] | outcome [11] | outcome [12] | Potency [13] | max response [8] 1.5%

CO[C@@]1(NC(=O)CSCC#N)C(=O)N2C(C(=O)O)=C(CSc3nnnn3C)CS[C@@H]21
inactive: Potency [1] | outcome [2] | Potency [3] | outcome [4] | outcome [11] | outcome [12] | Potency [13] | max response [8] 0.458% and 21.8%

C[N+](C)(C)CCOC(=O)CCC(=O)OCC[N+](C)(C)C
inactive: Potency [1] | outcome [2] | Potency [3] | outcome [4] | outcome [11] | outcome [12] | Potency [13] | max response [8] 0.123% and 29.2%

FC(F)(F)c1ccccc1-n1ccnc1
inactive: Potency [1] | outcome [2] | Potency [3] | outcome [4] | outcome [11] | outcome [12] | Potency [13] | max response [8] 18.2% and -13.7%

O=C(O)CCCCCCCC(=O)O
inactive: Potency [1] | outcome [2] | Potency [3] | outcome [4] | outcome [5] | max response [7] -8.37% | outcome [11] | outcome [12] | Potency [13] | max response [8] 9% and 10.5% | max response [9] -0.211% | outcome [10]

CCCN1C[C@H](CSC)C[C@@H]2c3cccc4[nH]cc(c34)C[C@H]21
inactive: Potency [1] | outcome [2] | Potency [3] | outcome [4] | outcome [11] | outcome [12] | Potency [13] | max response [8] 27.1%

C[C@]12CCC(=O)C=C1CC[C@@H]1[C@@H]2C(=O)C[C@@]2(C)[C@H]1CC[C@]2(O)C(=O)CO
inactive: Potency [1] | outcome [2] | Potency [3] | outcome [4] | outcome [5] | max response [7] -5.48% | outcome [11] | outcome [12] | Potency [13] | max response [8] -0.251% and -12.4% | max response [9] -1.33% | outcome [10]

COc1ccc([C@@H]2Sc3ccccc3N(CCN(C)C)C(=O)[C@@H]2OC(C)=O)cc1
inactive: Potency [1] | outcome [2] | Potency [3] | outcome [4] | outcome [11] | outcome [12] | Potency [13] | max response [8] -3.45%

C[C@]12C=CC(=O)C=C1CC[C@H]1[C@@H]3C[C@@H](O)[C@](O)(C(=O)CO)[C@@]3(C)C[C@H](O)[C@@]12F
inactive: Potency [1] | outcome [2] | Potency [3] | outcome [4] | outcome [5] | max response [7] -0.0511% | outcome [11] | outcome [12] | Potency [13] | max response [8] 20.4% and -3.94% | max response [9] -7.12% | outcome [10]

Cc1nc2c([nH]1)c(=O)n(C)c(=O)n2Cc1ccco1
inactive: Potency [1] | outcome [2] | Potency [3] | outcome [4] | outcome [11] | outcome [12] | Potency [13] | max response [8] -4.35% and 2.16%

CC(=O)[C@]1(O)Cc2c(O)c3c(c(O)c2[C@@H](O[C@H]2C[C@H](N)[C@H](O)[C@H](C)O2)C1)C(=O)c1ccccc1C3=O
active: Potency [8] 6.31 µM and 1.12 µM
inactive: Potency [1] | outcome [2] | Potency [3] | outcome [4] | outcome [11] | outcome [12] | Potency [13]
